Hits are enriched below; roughly 3.8% of the tested compounds scored in any of these assays.
NALP1 inh: blocks the NALP1 inflammasome reconstituted in yeast | S. cerevisiae NALP1/ASC/caspase-1 growth, X-gal OD620, 72 h | inhibition, % at 10 µM | hit rate 0.61% among 280,000; in the data active = inhibition mostly above about 24%, no sharp cut-off; inactive = mostly below about 32%
HSF1 inhib: HSF1 inhibition | NIH3T3-HGL HSE-luciferase, MG132-induced, luminescence 8 h; hits give low values | activity change, negative = inhibition, % at 7.5 µM (by protocol) | hit rate 0.77% among 300,000 | AID 2098;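 active = more than half of replicate wells show activity change below -50%, luminescence cut by over half; inconclusive = some wells, but at most half, below -50%; inactive = no replicate well below -50%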;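 also: luciferase reports HSF-1 transcriptional activity via heat shock element; 0% = median of DMSO wells and -100% = zero luminescence signal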
HSP90 inh: HSP90 refolding inhibition in rabbit reticulocyte lysate | inhibition, % at 5.6 µM | luciferase refolding luminescence, 3 h | hit rate 0.91% among 290,000;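 active = inhibition above the screen-wide mean plus 3 SD, computed separately per campaign, cut at about 16% in these data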;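 also: 0% = DMSO wells and 100% = 60 µM geldanamycin wells; inhibitors lower the luminescence because luciferase stays unfolded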
Hsp70 activator: Hsp70 transcriptional activation, primary screen. hit rate 0.04% among 200,000. AID 1203. activation, % at 10 µM. HeLa Hsp70 promoter luciferase reporter, luminescence; scaled: vehicle 0, proteasome-inhibitor control 100%;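 active = activation above the mean across all tested compounds plus 3 SD, cutoff set per campaign, cut at about 5.5% in these data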;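 also: 100% = MG132 at 30 µM as the positive control and 0% = DMSO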
HSF1 activator: increases HSF-1 driven luciferase reporter signal | hit rate 1.7% among 300,000 | activation, % at 9 µM | NIH3T3-HGL HSF-1 luciferase reporter, MG132, 8 h; 100% = twice DMSO control signal;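 active = mean replicate activation of at least 50% with a set share of replicates each reaching 50%; inconclusive = only one of those two conditions met; inactive = mean below 50% and too few replicates reaching it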;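 also: 0% = median of the neutral control wells and 100% = twice that signal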
p-CIP stab down: lowers stability of the mouse p/CIP coactivator protein; F442A p/CIP-EGFP cells, EGFP fluorescence, 16 h; decrease of EGFP signal, % at 10 µM; hit rate 0.01% among 290,000; AID 1984;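 active = EGFP signal decrease of at least 30% at 10 µM or well 3 SD below plate mean, unless failing retest; inactive = the rest, including hits failing retest or dose response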
Target sequence (Q05BA5 1-1403): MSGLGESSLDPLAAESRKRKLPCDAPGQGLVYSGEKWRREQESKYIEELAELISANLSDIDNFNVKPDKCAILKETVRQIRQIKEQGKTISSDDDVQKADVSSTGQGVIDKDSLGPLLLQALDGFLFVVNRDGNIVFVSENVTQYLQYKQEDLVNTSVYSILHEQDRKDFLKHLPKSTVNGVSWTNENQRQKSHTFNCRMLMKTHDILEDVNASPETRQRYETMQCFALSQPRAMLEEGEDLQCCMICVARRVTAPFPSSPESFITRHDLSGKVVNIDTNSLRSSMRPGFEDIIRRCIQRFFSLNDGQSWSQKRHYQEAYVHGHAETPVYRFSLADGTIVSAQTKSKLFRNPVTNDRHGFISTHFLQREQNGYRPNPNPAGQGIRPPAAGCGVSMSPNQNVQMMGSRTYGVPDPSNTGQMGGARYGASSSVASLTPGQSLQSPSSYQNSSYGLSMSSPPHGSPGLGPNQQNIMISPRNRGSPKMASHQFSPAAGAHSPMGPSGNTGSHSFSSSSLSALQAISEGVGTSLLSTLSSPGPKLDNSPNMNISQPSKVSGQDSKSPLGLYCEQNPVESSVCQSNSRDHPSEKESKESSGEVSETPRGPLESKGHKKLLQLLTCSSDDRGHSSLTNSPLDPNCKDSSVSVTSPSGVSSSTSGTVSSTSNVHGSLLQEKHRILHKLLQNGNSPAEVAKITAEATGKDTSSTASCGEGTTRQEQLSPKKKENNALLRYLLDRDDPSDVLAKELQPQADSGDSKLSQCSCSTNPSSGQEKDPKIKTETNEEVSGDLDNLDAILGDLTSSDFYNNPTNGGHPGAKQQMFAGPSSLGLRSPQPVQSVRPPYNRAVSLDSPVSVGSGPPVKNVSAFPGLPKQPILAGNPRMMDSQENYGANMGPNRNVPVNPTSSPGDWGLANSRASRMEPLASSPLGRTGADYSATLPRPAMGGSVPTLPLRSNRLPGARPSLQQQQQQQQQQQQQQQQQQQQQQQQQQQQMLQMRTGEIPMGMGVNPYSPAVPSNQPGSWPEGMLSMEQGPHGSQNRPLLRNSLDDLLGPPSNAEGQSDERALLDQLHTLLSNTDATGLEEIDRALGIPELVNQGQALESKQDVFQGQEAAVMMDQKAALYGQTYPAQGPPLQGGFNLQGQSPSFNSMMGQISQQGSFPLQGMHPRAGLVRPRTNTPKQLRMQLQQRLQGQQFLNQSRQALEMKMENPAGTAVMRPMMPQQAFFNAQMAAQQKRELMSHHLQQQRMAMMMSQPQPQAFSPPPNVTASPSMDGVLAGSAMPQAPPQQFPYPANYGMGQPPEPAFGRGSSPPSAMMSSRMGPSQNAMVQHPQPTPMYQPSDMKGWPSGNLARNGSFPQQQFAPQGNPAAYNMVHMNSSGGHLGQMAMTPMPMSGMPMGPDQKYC
* = called active by the depositor.

How did O=C(Cn1c(/C=C/c2ccccc2)nc2ccccc21)Nc1ccc(F)cc1 do in these assays?
NALP1 inh: 32; HSF1 inhib: 39; HSP90 inh: 4; Hsp70 activator: 0; HSF1 activator: 57*; p-CIP stab down: -7

Results for Cc1c(C(=O)N(Cc2ccncc2)CC2CCCO2)oc2c(F)cccc12 (stereo not drawn) ?
NALP1 inh: 16; HSF1 inhib: 10; HSP90 inh: -1; HSF1 activator: 53*; p-CIP stab down: -48

What do the screens show for `CC(=O)/C=C1/C(=O)Nc2ccccc21`?
NALP1 inh: 0; HSF1 inhib: 165; HSP90 inh: 4; Hsp70 activator: 1; HSF1 activator: 187*; p-CIP stab down: -1

Results for COc1ccc(S(=O)(=O)NNC(=O)c2cc3ccccc3o2)cc1 ?
NALP1 inh: 34; HSF1 inhib: -8; HSP90 inh: -1; Hsp70 activator: 0; HSF1 activator: -13; p-CIP stab down: -6

What do the screens show for `NNC(=O)c1ccc(Cn2cc(Br)c(N)n2)cc1`?
NALP1 inh: 15; HSF1 inhib: 2; HSP90 inh: 2; HSF1 activator: 8; p-CIP stab down: 6

What do the screens show for `COC(=O)C1=C(COc2ccccc2)NC(=O)NC1c1ccc(Cl)cc1` (stereo not drawn)?
HSF1 inhib: 21; HSF1 activator: 53*

Results for CC(=O)N1CCN(C2c3cccc4cccc(c34)C2NS(=O)(=O)c2ccccc2)CC1 (stereo not drawn) ?
NALP1 inh: 24; HSF1 inhib: 16; HSP90 inh: -1; Hsp70 activator: 0; HSF1 activator: 22; p-CIP stab down: -8

What do the screens show for `Cc1cccc(CS(=O)(=O)c2nnc([C@H](Cc3ccccc3)NC(=O)OC(C)(C)C)o2)c1`?
NALP1 inh: -7; HSF1 inhib: -68*; HSP90 inh: 10; Hsp70 activator: 0; HSF1 activator: -69; p-CIP stab down: -8

Results for O=C(N=Nc1c(O)n(Cc2ccccc2)c2ccccc12)c1ccc(O)cc1 ?
NALP1 inh: 31; HSF1 inhib: 51; HSP90 inh: 3; Hsp70 activator: 0; HSF1 activator: 62*; p-CIP stab down: -13

What do the screens show for `Cc1ccc(C(=O)Nc2ccccc2C(=O)N2CCCCCC2)cc1`?
NALP1 inh: -7; HSF1 inhib: 10; HSP90 inh: -2; HSF1 activator: 4; p-CIP stab down: -6

How did Cc1cc(C(=O)CSc2nncs2)c(C)n1-c1c(C)n(C)n(-c2ccccc2)c1=O do in these assays?
NALP1 inh: 2; HSF1 inhib: -3; HSP90 inh: -1; Hsp70 activator: 0; HSF1 activator: -9; p-CIP stab down: -8

Results for COc1cccc(N2C(=O)N(c3ccccc3Cl)C3CS(=O)(=O)CC32)c1 (stereo not drawn) ?
NALP1 inh: -8; HSF1 inhib: -5; HSP90 inh: 1; Hsp70 activator: 0; HSF1 activator: 5; p-CIP stab down: -1

Results for O=C(CN(CC1CCCO1)S(=O)(=O)c1ccc(S(=O)(=O)NC2CC2)cc1)Nc1ccccc1 (stereo not drawn) ?
NALP1 inh: 34; HSF1 inhib: 61; HSP90 inh: 2; Hsp70 activator: 0; HSF1 activator: 115*; p-CIP stab down: 6

What do the screens show for `O=C(CCC(=O)c1ccc[nH]1)c1ccc(Cl)cc1`?
NALP1 inh: 27*; HSF1 inhib: 18; HSP90 inh: 0; Hsp70 activator: 0; HSF1 activator: 25; p-CIP stab down: 0

What do the screens show for `COc1ccc(C2N(c3cc(Cl)ccc3OC)C(=O)C3CCCN32)cc1` (stereo not drawn)?
NALP1 inh: 41*; HSF1 inhib: 2; HSP90 inh: -1; Hsp70 activator: 0; HSF1 activator: -4; p-CIP stab down: -12

What do the screens show for `COc1ccc(OC)c(Nc2nc(-c3ccncc3)nc3ccccc23)c1`?
NALP1 inh: 13; HSF1 inhib: -11; HSP90 inh: 0; HSF1 activator: -14; p-CIP stab down: -12

How did Cc1ccc(S(=O)(=O)c2c(C)cc(C)nc2N2CCCCC2)cc1 do in these assays?
NALP1 inh: -5; HSF1 inhib: 23; HSP90 inh: 2; Hsp70 activator: 0; HSF1 activator: 58*; p-CIP stab down: -4

How did O=C(/C=C/c1ccccc1Cl)Nc1ccncc1 do in these assays?
NALP1 inh: 14; HSF1 inhib: 38; HSP90 inh: -7; Hsp70 activator: 0; HSF1 activator: 53*; p-CIP stab down: -4

Results for COc1ccccc1Nc1ncc(C(=O)Nc2ccc(OC)c(OC)c2)c2ccccc12 ?
NALP1 inh: 32; HSF1 inhib: 18; HSP90 inh: 0; Hsp70 activator: 0; HSF1 activator: 8; p-CIP stab down: 5

How did CC(C)CN(C(=O)c1cccc(Cl)c1)c1c(N)n(CC(C)C)c(=O)[nH]c1=O do in these assays?
NALP1 inh: 11; HSF1 inhib: 1; HSP90 inh: 1; HSF1 activator: -2; p-CIP stab down: 0

Results for COCCNC(=S)N/N=C/c1ccc([N+](=O)[O-])cc1 ?
NALP1 inh: -4; HSF1 inhib: -4; HSP90 inh: 2; HSF1 activator: -2; p-CIP stab down: -3

What do the screens show for `C=CCn1c(NC(C)c2cc(Cl)ccc2O)nc2ccccc21` (stereo not drawn)?
NALP1 inh: 47*; HSF1 inhib: 6; HSP90 inh: 2; Hsp70 activator: 0; HSF1 activator: 16; p-CIP stab down: -5

How did O=C1c2ccccc2C(=O)c2c1cccc2-n1nnc2ccccc21 do in these assays?
HSF1 inhib: -2; HSP90 inh: -2; p-CIP stab down: -4

How did CN(C(=O)CCN1C(=O)c2ccccc2C1=O)c1ccccc1 do in these assays?
HSF1 inhib: -3; HSP90 inh: 2; HSF1 activator: 22; p-CIP stab down: -4

What do the screens show for `Cc1ccc(OCc2nnc(SC(C)C(=O)O)n2-c2ccccc2)cc1` (stereo not drawn)?
NALP1 inh: 22; HSF1 inhib: -63*; HSP90 inh: 0; HSF1 activator: -68; p-CIP stab down: -7

How did Cc1nc2ccc(NC(=O)c3cc(Cl)ccn3)cc2s1 do in these assays?
NALP1 inh: 1; HSF1 inhib: 17; HSP90 inh: 7; HSF1 activator: 40; p-CIP stab down: -15

Results for O=C(CN1C(=O)COc2ccc(Cl)cc21)NC1CC1 ?
NALP1 inh: 20; HSF1 inhib: -2; HSP90 inh: -2; HSF1 activator: 0; p-CIP stab down: -22

How did O=c1oc(-c2ccccc2)nc2sc3c(c12)CCCC3 do in these assays?
NALP1 inh: 14; HSF1 inhib: 51; HSP90 inh: 5; Hsp70 activator: 0; HSF1 activator: 69*; p-CIP stab down: -22

How did COc1ccc(NC2CCCN(C(=O)CCOc3ccccc3)C2)cc1 (stereo not drawn) do in these assays?
NALP1 inh: 27; HSF1 inhib: 4; HSP90 inh: -7; HSF1 activator: 1; p-CIP stab down: 10

How did Cc1ccc2nc(SC(C)C(=O)Nc3cccc([N+](=O)[O-])c3)[nH]c2c1 (stereo not drawn) do in these assays?
NALP1 inh: 7; HSF1 inhib: 9; HSP90 inh: -5; Hsp70 activator: 0; HSF1 activator: 16; p-CIP stab down: -6

Screening data deposited in PubChem by several laboratories.
